Hit rate of the full screen: of about 5,500 compounds, about 2,000 (36%) were called active. Not shown: some 18% with an inconclusive outcome. Rule as the data show it: active = normalized growth mostly below about 0.91 (no sharp cut-off); inconclusive = no clear call, values can overlap the other calls; inactive = mostly above about 0.92. The list shows a part of the results.
Assay: chemical genetic growth profiling, strain panel (AID 1159580);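 also: tested at 20 µM; growth read once vehicle control cultures reached saturation at 30 °C; 1 = growth at the plate median or of vehicle wells; lower values mean less growth of the strain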
Conditions: S. cerevisiae deletion strains, growth OD

Measured: normalized growth

CCCc1cc(OC)c2c(c1)OCO2
inactive: locus YAL021C, strain ccr4, stronger effect = lower value 1.04 | locus YAL026C, strain drs2, stronger effect = lower value 0.988 | locus YAL030W, strain snc1, stronger effect = lower value 0.999 | locus YBL061C, strain skt5, stronger effect = lower value 0.993 | locus YBR009C, strain hhf1, stronger effect = lower value 0.988 | locus YBR023C, strain chs3, stronger effect = lower value 0.991 | locus YBR171W, strain sec66, stronger effect = lower value 0.973 | locus YBR231C, strain swc5, stronger effect = lower value 1.01 | locus YBR279W, strain paf1, stronger effect = lower value 1 | locus YCL011C, strain gbp2, stronger effect = lower value 0.999 | locus YCL016C, strain dcc1, stronger effect = lower value 0.98 | locus YCL069W, strain vba3, stronger effect = lower value 0.996 | locus YCR088W, strain abp1, stronger effect = lower value 0.985 | locus YDL005C, strain med2, stronger effect = lower value 0.975 | locus YDL040C, strain nat1, stronger effect = lower value 0.978 | locus YDR001C, strain nth1, stronger effect = lower value 0.987 | locus YDR069C, strain doa4, stronger effect = lower value 0.994 | locus YDR137W, strain rgp1, stronger effect = lower value 0.94 | locus YDR159W, strain sac3, stronger effect = lower value 0.943 | locus YDR195W, strain ref2 0.974 | locus YDR297W, strain sur2, stronger effect = lower value 0.995 | locus YDR334W, strain swr1, stronger effect = lower value 1.01 | locus YDR335W, strain msn5, stronger effect = lower value 0.988 | locus YDR392W, strain spt3, stronger effect = lower value 0.952 | locus YEL003W, strain gim4, stronger effect = lower value 0.994 | locus YEL037C, strain rad23, stronger effect = lower value 0.998 | locus YEL061C, strain CIN8 (second series), stronger effect = lower value 0.979 | locus YER015W, strain faa2, stronger effect = lower value 0.989 | locus YER016W, strain bim1, stronger effect = lower value 0.977 | locus YER111C, strain swi4, stronger effect = lower value 0.976 | locus YER155C, strain BEM2 (second series), stronger effect = lower value 0.928 | locus YFR010W, strain ubp6, stronger effect = lower value 0.999 | locus YGL167C, strain pmr1, stronger effect = lower value 0.983 | locus YGL173C, strain kem1, stronger effect = lower value 0.987 | locus YGL227W, strain vid30, stronger effect = lower value 0.974 | locus YGL240W, strain doc1, stronger effect = lower value 1 | locus YGL253W, strain hxk2, stronger effect = lower value 0.995 | locus YHR013C, strain ard1, stronger effect = lower value 1.11 | locus YHR027C, strain rpn1, stronger effect = lower value 0.982 | locus YHR030C, strain SLT2, stronger effect = lower value 0.944 | locus YHR079C, strain IRE1, stronger effect = lower value 0.946 | locus YHR142W, strain chs7, stronger effect = lower value 0.974 | locus YJL092W, strain hpr5, stronger effect = lower value 0.985 | locus YJL095W, strain BCK1 (second series), stronger effect = lower value 1 | locus YJL095W, strain BCK1, stronger effect = lower value 1.02 | locus YJL115W, strain asf1, stronger effect = lower value 0.98 | locus YJL129C, strain trk1, stronger effect = lower value 0.992 | locus YJL154C, strain vps35, stronger effect = lower value 0.994 | locus YJL164C, strain tpk1, stronger effect = lower value 1 | locus YJL166W, strain qcr8, stronger effect = lower value 0.985 | locus YJL187C, strain SWE1, stronger effect = lower value 1 | locus YJR066W, strain TOR1, stronger effect = lower value 0.937 | locus YKL160W, strain elf1, stronger effect = lower value 0.983 | locus YKR026C, strain gcn3, stronger effect = lower value 0.971 | locus YKR091W, strain srl3, stronger effect = lower value 0.984 | locus YLL001W, strain dnm1, stronger effect = lower value 0.999 | locus YLL026W, stronger effect = lower value 0.992 | locus YLL041C, strain sdh2, stronger effect = lower value 0.997 | locus YLR027C, strain aat2, stronger effect = lower value 0.984 | locus YLR113W, strain HOG1, stronger effect = lower value 1.04 | locus YLR221C, strain rsa3, stronger effect = lower value 0.989 | locus YLR258W, strain gsy2, stronger effect = lower value 0.998 | locus YLR262C, strain YPT6 (second series), stronger effect = lower value 0.927 | locus YLR320W, strain mms22, stronger effect = lower value 1 | locus YLR342W, strain FKS1, stronger effect = lower value 0.977 | locus YLR357W, strain rsc2, stronger effect = lower value 0.974 | locus YLR370C, strain arc18, stronger effect = lower value 0.984 | locus YLR384C, strain iki3, stronger effect = lower value 0.995 | locus YML120C, strain ndi1, stronger effect = lower value 0.987 | locus YMR058W, strain fet3, stronger effect = lower value 1.02 | locus YMR125W, strain sto1, stronger effect = lower value 0.971 | locus YMR129W, stronger effect = lower value 0.975 | locus YMR205C, strain PFK2, stronger effect = lower value 0.98 | locus YMR231W, strain pep5, stronger effect = lower value 1 | locus YNL071W, strain lat1, stronger effect = lower value 0.998 | locus YNL183C, strain NPR1, stronger effect = lower value 1.01 | locus YNL209W, strain ssb2, stronger effect = lower value 0.967 | locus YNL248C, strain rpa49, stronger effect = lower value 0.989 | locus YNL322C, strain KRE1 (second series), stronger effect = lower value 0.976 | locus YNR049C, strain mso1, stronger effect = lower value 0.992 | locus YOR001W, strain rrp6, stronger effect = lower value 0.999 | locus YOR070C, strain gyp1, stronger effect = lower value 0.997 | locus YOR080W, strain dia2, stronger effect = lower value 0.966 | locus YOR083W, strain WHI5, stronger effect = lower value 0.938 | locus YOR106W, strain vam3, stronger effect = lower value 0.976 | locus YOR231W, strain MKK1, stronger effect = lower value 0.957 | locus YOR265W, strain rbl2, stronger effect = lower value 0.981 | locus YOR270C, strain vph1, stronger effect = lower value 1 | locus YOR290C, strain snf2, stronger effect = lower value 0.995 | locus YPL051W, strain arl3, stronger effect = lower value 0.991 | locus YPL078C, strain atp4, stronger effect = lower value 0.981 | locus YPL106C, strain sse1, stronger effect = lower value 0.976 | locus YPL240C, strain hsp82, stronger effect = lower value 0.974 | locus YPL256C, strain CLN2, stronger effect = lower value 0.953

Reference: PubChem BioAssay AID1159580 (chemical genetic matrix, 2015)
